Measurements taken from PubChem BioAssay (Tox21).
“And” between values parts separate entries of the source, which are not always exact repeats. Equal values may be shown once. Results filed as inconclusive are left out. The source holds several records for some structures; these can differ, active in one and inactive in another. The source made the active and inactive calls. Unless noted, calls come from the whole dose curve; as a rule, active = well fitted curve in the direction sought with a large enough effect in the repeat runs; inconclusive = weak or mixed curves; inactive = no such curve, though single readings can be large; an effect the other way counts as inactive or inconclusive.

Key:
[1] = qHTS assay to identify small molecule antagonists of the estrogen receptor alpha (ER-alpha) signaling pathway using the BG1 cell line in the presence of 0.1 nM 17-beta-estradiol - cell viability counter screen (AID 1259241); note: nearly all actives have a fitted effect of over 40% in size
How it was run: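 Live-cell protease activity (CellTiter-Fluor fluorescence, 30 min) was read in the same wells after VM7Luc4E2 cells had been exposed to compounds with 0.1 nM 17beta-estradiol for 22 hr at 37C.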

[2] = qHTS assay to identify small molecule antagonists of the androgen receptor (AR) signaling pathway using the MDA cell line in the presence of 0.5 nM R1881 - cell viability counter screen (AID 1259242); note: nearly all actives have a fitted effect of over 45% in size; note: potency is the fitted concentration of half-maximal effect
How it was run: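 MDA-kb2 cells (human breast carcinoma, stably carrying MMTV-luciferase reporter) were exposed to compounds with 0.5 nM R1881 (final) for 16 hr at 37C, 0% CO2; viability then read as live-cell protease fluorescence (CellTiter-Fluor, 30 min) in the same wells.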

[3] = molecular target: Estrogen receptor (Homo sapiens) (UniProt P03372); test: qHTS assay to identify small molecule antagonists of the estrogen receptor alpha (ER-alpha) signaling pathway using the BG1 cell line in the presence of 0.1 nM 17-beta-estradiol (AID 1259244); note: nearly all actives have a fitted effect of over 50% in size; note: potency is the fitted concentration of half-maximal effect
Chain of Estrogen receptor (Homo sapiens) (P03372 whole entry, looked up): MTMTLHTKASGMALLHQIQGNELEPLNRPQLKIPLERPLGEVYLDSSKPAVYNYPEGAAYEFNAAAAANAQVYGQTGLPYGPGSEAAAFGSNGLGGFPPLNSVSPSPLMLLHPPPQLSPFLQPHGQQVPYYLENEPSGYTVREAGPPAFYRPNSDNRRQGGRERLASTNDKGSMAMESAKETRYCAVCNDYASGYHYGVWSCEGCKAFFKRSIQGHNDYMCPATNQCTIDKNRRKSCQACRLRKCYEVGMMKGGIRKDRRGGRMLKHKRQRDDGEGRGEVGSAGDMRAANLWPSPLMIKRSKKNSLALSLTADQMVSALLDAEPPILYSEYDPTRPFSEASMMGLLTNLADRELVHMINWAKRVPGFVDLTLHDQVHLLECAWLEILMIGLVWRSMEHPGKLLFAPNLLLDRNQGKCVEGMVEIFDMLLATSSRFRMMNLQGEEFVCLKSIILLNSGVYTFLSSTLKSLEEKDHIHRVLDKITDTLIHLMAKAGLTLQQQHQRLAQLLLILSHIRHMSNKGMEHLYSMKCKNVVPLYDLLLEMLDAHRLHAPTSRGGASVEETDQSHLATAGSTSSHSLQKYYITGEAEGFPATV
How it was run: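 VM7Luc4E2 cells (endogenous full-length ER-alpha, stable 4xERE-luciferase) were grown 5 days in phenol red-free medium with charcoal-stripped FBS, then exposed 22 h at 37C to compounds plus 0.1 nM (final) 17beta-estradiol; ONE-Glo luminescence read-out.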

[4] = qHTS assay to identify small molecule HDAC inhibitors (AID 1259364); note: top concentration of the series differs between compounds; nearly all actives have a fitted effect of over 45% in size
How it was run: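 Wild-type HCT-116 cells were plated overnight, exposed to compounds for 2 h at 37 °C, then given HDAC-Glo class I/II luminogenic reagent for 30 min at room temperature before luminescence was read.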

[5] = qHTS assay to identify small molecule HDAC inhibitors - cell viability counter screen (AID 1259365); note: series mostly up to about 92 µM; nearly all actives have a fitted effect of over 50% in size
How it was run: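 HCT-116 (wild type), 1,500 cells/well, overnight 37C/5% CO2; compound in DMSO 2hr; CellTiter-Glo 30min RT; luminescence read.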

[6] = qHTS assay to identify small molecule antagonists of the sonic hedgehog signaling (Shh) pathway - cell viability counter screen (AID 1259367); note: nearly all actives have a fitted effect of over 55% in size; note: potency is the fitted concentration of half-maximal effect
How it was run: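 After a 4 hr settling period, 3T3 Gli1-Luc cells were treated with DMSO-dissolved chemicals and conditioned medium, kept 24 hr at 37C in 5% CO2, and assayed for viability by CellTiter-Fluor fluorescence following 1 hr reagent incubation.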

[7] = qHTS assay to identify small molecule agonists of the sonic hedgehog signaling (Shh) pathway (AID 1259368; calls by dose curve; note: series mostly up to about 92 µM; nearly all actives have a fitted effect of over 15% in size)
How it was run: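 NIH/3T3-derived 3T3Gli1-Luc cells carrying a stably integrated Gli1 response element–firefly luciferase reporter were plated, left 4 hr at 37 C, then given compounds in DMSO for 24 hr. Luminescence was read 30 min after adding luciferase reagent.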

[8] = qHTS assay to identify small molecule antagonists of the sonic hedgehog signaling (Shh) pathway (AID 1259369; calls by dose curve; note: nearly all actives have a fitted effect of over 45% in size; note: potency is the fitted concentration of half-maximal effect)
How it was run: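 NIH/3T3-derived 3T3Gli1-Luc cells with stably integrated Gli1-Luc reporter were preincubated 4hr at 37 C, then given compounds in DMSO plus Shh conditioned medium and incubated 24hr. Firefly luciferase luminescence read after 30min reagent at room temperature.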

[9] = qHTS assay to identify small molecule antagonists of the estrogen receptor beta (ER-beta) signaling pathway - cell viability counter screen (AID 1259382); note: nearly all actives have a fitted effect of over 55% in size; note: potency is the fitted concentration of half-maximal effect
How it was run: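 ER-beta-UAS-bla HEK293T cells (2,000/well, 2% charcoal-stripped FBS) were pre-incubated 6 hr at 37C, then given compound plus 1nM final 17-beta-estradiol for 16 hr. Viability was read in the same wells by CellTiter-Glo luminescence after 30 min at room temperature.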

[10] = molecular target: Estrogen receptor (Homo sapiens) (UniProt P03372); test: qHTS assay to identify small molecule agonists of the estrogen receptor alpha (ER-alpha) signaling pathway in the presence of an antagonist (AID 1259383; calls by dose curve; note: nearly all actives have a fitted effect of over 15% in size; note: potency is the fitted concentration of half-maximal effect; for activation: top concentration of the series differs between compounds)
How it was run: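 VM7Luc4E2 cells (endogenous full-length ER-alpha, 4×ERE-luciferase) were precultured 5 days in phenol red-free medium with 10% charcoal-stripped FBS, given 10.0nM ICI-182,780 (final), then treated with compounds at 15 concentrations for 22hr at 37C; luminescence read with ONE-Glo.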

[11] = qHTS assay to identify small molecule agonists or antagonists of the thyroid stimulating hormone receptor (TSHR) signaling pathway - wild type cell line counter screen (AID 1259384; calls by dose curve)
How it was run: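 Wild-type HEK293 cells were plated 18 h at 37 C/5% CO2, pin-dosed with compound plus Ro20-1724 medium, held 30 min at room temperature, then given cAMP-d2 and anti-cAMP-cryptate; fluorescence was read after 1 h. Fifteen concentrations, triplicate.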

[12] = molecular target: Thyrotropin receptor (Homo sapiens) (UniProt P16473); test: qHTS assay to identify small molecule antagonists of the thyroid stimulating hormone receptor (TSHR) signaling pathway (AID 1259385; calls by dose curve; note: nearly all actives have a fitted effect of over 20% in size)
Chain of Thyrotropin receptor (Homo sapiens) (P16473 whole entry, looked up): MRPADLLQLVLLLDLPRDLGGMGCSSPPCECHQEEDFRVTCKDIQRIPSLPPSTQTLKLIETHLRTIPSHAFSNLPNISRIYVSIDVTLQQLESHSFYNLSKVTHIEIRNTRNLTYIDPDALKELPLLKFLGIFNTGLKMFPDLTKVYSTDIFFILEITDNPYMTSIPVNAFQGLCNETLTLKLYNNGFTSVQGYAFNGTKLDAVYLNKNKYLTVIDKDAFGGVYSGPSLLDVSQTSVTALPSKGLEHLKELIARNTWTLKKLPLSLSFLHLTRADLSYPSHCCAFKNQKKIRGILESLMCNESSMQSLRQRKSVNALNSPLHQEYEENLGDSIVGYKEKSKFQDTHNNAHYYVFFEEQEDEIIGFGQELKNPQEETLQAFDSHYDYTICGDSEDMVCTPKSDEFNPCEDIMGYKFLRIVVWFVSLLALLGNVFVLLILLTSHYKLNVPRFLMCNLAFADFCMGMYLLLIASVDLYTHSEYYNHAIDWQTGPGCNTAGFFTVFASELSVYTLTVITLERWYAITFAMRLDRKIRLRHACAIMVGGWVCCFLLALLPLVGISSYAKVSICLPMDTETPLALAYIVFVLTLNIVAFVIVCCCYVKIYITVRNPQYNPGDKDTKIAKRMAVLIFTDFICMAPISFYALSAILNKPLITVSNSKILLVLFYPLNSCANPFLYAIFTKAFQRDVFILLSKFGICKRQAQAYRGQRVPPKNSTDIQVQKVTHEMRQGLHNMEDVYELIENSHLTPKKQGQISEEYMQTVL
How it was run: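 TSHR-HEK293 cells were plated and held 18 h at 37C/5% CO2, then given compound plus Ro20-1724 and stimulated with TSH at 1.5 ng/mL final. After 30 min at room temperature, cAMP was detected with cAMP-d2/anti-cAMP-cryptate (1 h) by fluorescence.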

[13] = qHTS assay to identify small molecule agonists of the estrogen receptor alpha (ER-alpha) signaling pathway in the presence of an antagonist - cell viability counter screen (AID 1259386); note: series mostly up to about 92 µM; nearly all actives have a fitted effect of over 30% in size
How it was run: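 VM7Luc4E2 cells (endogenous full-length ER-alpha, 4×ERE-luciferase) were held 5 days in phenol red-free medium with 10% charcoal-stripped FBS, plated, then given 10.0nM ICI-182,780 and compounds at 15 concentrations for 22hr at 37C; viability read by CellTiter-Fluor fluorescence.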

[14] = qHTS assay to identify small molecule agonists of the sonic hedgehog signaling (Shh) pathway - cell viability counter screen (AID 1259366); note: nearly all actives have a fitted effect of over 50% in size; note: potency is the fitted concentration of half-maximal effect
How it was run: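 CellTiter-Fluor fluorescence read-out, 1 hr at 37C, added after 23hr compound exposure. Cells: 3T3 Gli1-Luc, an NIH/3T3 clone with stably integrated Gli1-Luc reporter, plated 4hr before compound.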

[15] = qHTS assay to identify small molecule agonists of the androgen receptor (AR) signaling pathway in the presence of an antagonist - cell viability counter screen (AID 1259379); note: nearly all actives have a fitted effect of over 25% in size; note: potency is the fitted concentration of half-maximal effect
How it was run: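 MDA-kb2 human breast carcinoma cells (stable MMTV-luciferase, AR/GR responsive) were seeded 3,000 cells/well, pre-incubated 5 hr at 37C without CO2, then given 3.0uM nilutamide and compounds at 15 concentrations for 16 hr. Viability was read by CellTiter-Fluor fluorescence.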

[16] = qHTS assay to identify small molecule agonists of the estrogen receptor beta (ER-beta) signaling pathway - cell viability counter screen (AID 1259380); note: nearly all actives have a fitted effect of over 30% in size; note: potency is the fitted concentration of half-maximal effect
How it was run: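 ER-beta-UAS-bla HEK293T cells in medium with 2% charcoal-stripped FBS were preincubated 6 hr at 37C, dosed with compound in DMSO for 16 hr, then after the bla read, CellTiter-Glo was added for 30 min at room temperature; luminescence recorded.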

[17] = molecular target: Estrogen receptor beta (Homo sapiens) (UniProt Q92731); test: qHTS assay to identify small molecule agonists of the estrogen receptor beta (ER-beta) signaling pathway (AID 1259377; active = well fitted activation curve with a large enough effect in the signal ratio in the repeat runs, not every such curve was filed as active; the % refers to the signal ratio)
Chain of Estrogen receptor beta (Homo sapiens) (Q92731 whole entry, looked up): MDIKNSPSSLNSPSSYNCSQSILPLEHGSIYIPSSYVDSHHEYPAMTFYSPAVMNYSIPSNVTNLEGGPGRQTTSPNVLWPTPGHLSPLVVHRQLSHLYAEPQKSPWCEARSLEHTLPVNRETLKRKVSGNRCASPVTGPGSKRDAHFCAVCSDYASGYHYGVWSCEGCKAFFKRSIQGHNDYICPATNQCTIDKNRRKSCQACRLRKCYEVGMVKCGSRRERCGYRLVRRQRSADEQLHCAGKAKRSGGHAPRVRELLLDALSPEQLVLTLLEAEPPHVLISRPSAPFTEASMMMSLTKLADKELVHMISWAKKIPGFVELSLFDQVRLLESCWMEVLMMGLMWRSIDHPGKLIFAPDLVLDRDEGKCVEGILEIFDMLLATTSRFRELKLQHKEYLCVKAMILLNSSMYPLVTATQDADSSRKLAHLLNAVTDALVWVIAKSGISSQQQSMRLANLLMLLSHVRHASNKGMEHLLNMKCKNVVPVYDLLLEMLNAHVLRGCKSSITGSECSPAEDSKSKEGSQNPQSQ
How it was run: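 Beta-lactamase reporter readout: fluorescence of LiveBLAzer B/G FRET substrate after 2 h at room temperature, following 16 h compound treatment of ER-beta-UAS-bla HEK293T cells at 37C in 2% charcoal-stripped FBS medium.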

[18] = molecular target: Estrogen receptor beta (Homo sapiens) (UniProt Q92731); test: qHTS assay to identify small molecule antagonists of the estrogen receptor beta (ER-beta) signaling pathway (AID 1259378; active = well fitted inhibition curve with a large enough effect in the signal ratio in the repeat runs, not every such curve was filed as active; the % refers to the signal ratio)
How it was run: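 ER-beta-UAS-bla HEK293T (GripTite) cells in 2% charcoal-stripped FBS medium were preincubated 6 hr at 37C, dosed with compound, then stimulated with 1 nM E2 (final) for 16 hr; beta-lactamase reporter read by B/G FRET fluorescence after 2 hr substrate loading.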

[19] = qHTS assay to identify small molecule phospholipidosis (PLD) inducers (AID 1259344; active = well fitted curve in the direction sought with a large enough effect; an effect the other way counts as inactive or inconclusive)
How it was run: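 HepG2 cells grown on collagen I take up LipidTOX Red while exposed to compound for 24 h; after fixation they are imaged at 20x and pit metrics are extracted.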

Measured: Potency

Oc1ccc(-c2ccccc2)cc1
not listed: [14] | [15] | [16] | [17] | [18] | [19]
inactive: all other assays above

CNC(=O)Oc1cccc2c1OC(C)(C)O2
not listed: [11] | [17] | [18] | [19]
inactive: all other assays above

Cc1c(COC(=O)[C@@H]2[C@H](/C=C(\Cl)C(F)(F)F)C2(C)C)cccc1-c1ccccc1
not listed: [4] | [15] | [19]
inactive: all other assays above

NNC(=S)NN
active: [8] 28.1 µM and 24.3 µM | [16] 30.6 µM
not listed: [11] | [14] | [18] | [19]
inactive: all other assays above

Nc1ccc(-c2ccccc2)cc1
active: [10] 8.87 µM and 9.69 µM
17.7 µM (active) and inactive: [8]
19.9 µM (active) and inactive: [16]
not listed: [4] | [15] | [17] | [19]
inactive: all other assays above

Brc1ccc(Oc2cc(Br)c(Br)cc2Br)c(Br)c1
active: [16] 30.6 µM
not listed: [4] | [11] | [12] | [15] | [19]
inactive: all other assays above

O=P(Oc1ccccc1)(Oc1ccccc1)Oc1ccccc1
active: [8] 1.08 µM and 2.43 µM | [16] 34.4 µM
not listed: [11] | [18] | [19]
inactive: all other assays above

COc1ccc(C=O)cc1
not listed: [15] | [17] | [18] | [19]
inactive: all other assays above

C=C(C)C(=O)OCC1CO1 (configuration not stated)
not listed: [4] | [11] | [19]
inactive: all other assays above

CCCCOCCOP(=O)(OCCOCCCC)OCCOCCCC
active: [16] 24.4 µM
not listed: [8] | [9] | [11] | [19]
inactive: all other assays above

Oc1c(Cl)c(Cl)c(Cl)c(Cl)c1Cl
active: [3] 30 µM and 30.6 µM
not listed: [4] | [11] | [17] | [18] | [19]
inactive: all other assays above

N#CC(Br)Br
not listed: [4] | [11] | [15] | [19]
inactive: all other assays above

OCC(O)CO
not listed: [4] | [15] | [19]
inactive: all other assays above

Oc1cc(Cl)ccc1Oc1ccc(Cl)cc1Cl
active: [2] 31.4 µM | [8] 5.58 µM | [15] 27.9 µM | [16] 39.5 µM | [9] 41.8 µM
31.4 µM (active) and inactive: [14] | [6]
inactive: [1] | [19] | [4] | [5] | [7] | [17]

COC(=O)c1sccc1S(=O)(=O)NC(=O)Nc1nc(C)nc(OC)n1
not listed: [11] | [15] | [19]
inactive: all other assays above

C[C@]12CCC(=O)C(O)=C1CC[C@@H]1[C@@H]2CC[C@]2(C)C(=O)CC[C@@H]12
active: [16] 24.3 µM
not listed: [8] | [11] | [12] | [17] | [18] | [19]
inactive: all other assays above
